Screens deposited in PubChem by National Center for Advancing Translational Sciences (NCATS).
aGlu spleen mod: inhibits or activates alpha-glucosidase in human spleen homogenate; P10253; human spleen homogenate, 4-MU-alpha-glucoside fluorescence; Potency, µM (doses to about 79.9 µM), for inactives: at the highest dose activity change, negative = inhibition, most hits filed as inhibitors; 0.006% of 240,000 active;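 note: 0% = enzyme with vehicle and -100% = no enzyme basal signal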
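AC50 values come from Hill-equation fits of concentration-response data, normalized to no-enzyme and full-activity controls. Enzyme source: 1 ug human spleen homogenate; 1 mM fluorogenic 4-MU glucoside, pH 5.0 citrate buffer, 37 C, 40 min.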
N370S GC mod: N370S glucocerebrosidase modulation, Gaucher chaperone candidate | 0.092% of 330,000 active | Potency, µM (top dose mostly 59.4 µM), for inactives: at the top dose activity change, negative = inhibition, most hits filed as inhibitors | N370S GC spleen homogenate, 4MU-glucoside fluorescence | P04062;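 note: 0% = full enzyme activity and -100% = no enzyme basal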
Lamin A splicing: changes lamin A minigene splicing in HeLa cells; HeLa LMNA splicing GFP/RFP minigene ratio, 48 h; Potency, µM (highest dose often 46.1 µM), without a hit: at the highest dose ratio change, negative = inhibition, actives largely listed as inhibitors; 0.01% of 200,000 active; AID 1487; active = well fitted inhibition curve with a large enough effect in the signal ratio, with a control signal flat, not every such curve was filed as active; inconclusive = small, poorly fitted or top-dose-only effect, or effect the other way, or a change in a side signal; the % refers to the signal ratio
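Read-out is the ratio of GFP to DsRed2 object intensity, acquired by 488 nm laser-scanning cytometry on HeLa lamin A-EGFP minigene reporter cells. Compound incubation 48 hrs at 37 °C in Opti-MEM with 2% FBS; DMSO 0.5% final.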
GAA inh: blocks human lysosomal alpha-glucosidase; P10253; purified human GAA, 4-MU-alpha-glucoside fluorescence; Potency, µM (top dose mostly 76.9 µM), for the others: at the top dose activity change, negative = inhibition, actives largely listed as inhibitors; 0.005% of 200,000 active; AID 1466;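 note: plate controls were uninhibited enzyme wells for no effect and no-enzyme background for full effect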
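Endpoint fluorogenic read: 20 min room-temperature reaction of 4 nM human alpha-glucosidase with 400 uM 4-methylumbelliferyl-alpha-D-pyranoside, pH 5.0, quenched with 1M NaOH/1M glycine pH 10. AC50 from Hill modeling.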
GAA glycogen: GAA glycogen-cleavage inhibition or activation; P10253; recombinant GAA, glycogen substrate, Amplex Red glucose oxidase fluorescence; Potency, µM (doses to about 76.4 µM), for the others: at the top dose activity change, negative = inhibition, hits mostly inhibitors; 0.38% of 300,000 active;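 note: 0% = full enzyme reaction and -100% = no-enzyme basal signal; the screen sought inhibitors and activators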
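Natural-substrate format: glycogen cleavage by 4 nM human enzyme, glucose read by Amplex Red coupling (Ex 573, Em 610 nm). Normalized to enzyme and no-enzyme controls.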
Active calls of the source: *; ? = inconclusive; . = no result given; [ ] = remark or other dose. This is a sample that favours compounds with a hit; in the whole collection about 0.41% have one here. Unless noted, calls come from the whole dose curve; as a rule, active = well fitted curve in the direction sought with a large enough effect; inconclusive = small, poorly fitted or top-dose-only effect, or another doubt; inactive = no such curve, though single readings can be large; an effect the other way counts as inactive or inconclusive. Unless noted, % is set by controls: 0 for no effect and ±100 for the full control effect; potency is the fitted concentration of half-maximal effect.

SMILES | aGlu spleen mod | N370S GC mod | Lamin A splicing | GAA inh | GAA glycogen
Cc1cc(S(=O)(=O)Nc2c(C(=O)O)[nH]c3ccccc23)ccc1F | -7% | 12% | -7% | 2% | 2.2µM*
COc1ccc(C(=O)NNC(=S)NC(=O)C(C)(C)C)cc1 | -5% | -7% | . | 1% | 7.9µM*
COC(=O)C1=C(C)NC(C)=C(C(=O)OCCCN2CCC(c3ccccc3)(c3ccccc3)CC2)[C@H]1c1cccc([N+](=O)[O-])c1 | -1% | ? | . | . | .
O=C(N/N=C/c1ccc(O)cc1)c1cccc(N/N=C/c2ccc(O)cc2)c1 | -3% | -20% | . | -14% | 25µM*
COc1cccc(-c2nccc(NCCc3c[nH]c4ccc(OC)cc34)n2)c1 | -6% | ? | ? | . | .
OC[C@@H]1OC(O)[C@@H](O)[C@H](O)[C@@H]1O (some centres undefined) | -2% | -12% | . | . | .
Oc1ccc(N2CCN(C(=S)NCCc3ccccc3)CC2)cc1 | -3% | -16% | ? | 8% | 25µM*
COc1cccc(C(=O)N2c3nc(-c4ccco4)nn3C3(CCCCC3)[C@@H]3CCCC[C@@H]32)c1 | . | . | ? | . | -12%[76.3 µM]
CC(NC(=O)Nc1ccccc1O)(C(F)(F)F)C(F)(F)F | 3% | 3% | ? | -12% | 16µM*
O=C(OCCNc1nc(-c2ccccc2)nc2ccccc12)c1ccncc1 | -6% | ? | ? | -4% | 7%
CCCCCCCCCCCCCCCCCCCCCCCCCCCCCC | 0% | -5% | . | . | .
COc1ccc(NC(=S)NNC(=O)Cn2nc([N+](=O)[O-])cc2C)cc1 | 3% | 1% | 6% | -6% | 14µM*
COc1cc(/C=N/NC(=O)c2cn(-c3cccc(C)n3)cn2)ccc1O | -4% | 16% | 8%[46 µM] | -32% | 25µM*
O=c1c(O)cccc2cc(O)c(O)c(O)c12 | -2% | -4% | -17%[46 µM] | -8% | 14µM*
OCCCNC(=S)Nc1ccc(Nc2ccccc2)cc1 | 1% | -15% | ? | -8% | 14µM*
COc1ccc(/C=N/NC(=O)c2nc(-c3ccccc3)cc(-c3ccccc3)n2)cc1OC | 8% | 0% | -18% | -7% | -6%
CC1=Nc2ccccc2N=C(N)C1c1ccccc1 (centres undefined) | 5% | -6% | -6%[46 µM] | 3% | 16µM*
CSCC[C@H](NC(=O)[C@H](CC(C)C)NC(=O)[C@H](Cc1c[nH]c2ccccc12)NC(=O)[C@H](CCC(N)=O)NC(=O)[C@@H](NC(=O)[C@H](Cc1ccccc1)NC(=O)[C@H](CC(=O)O)NC(=O)[C@H](CCC(N)=O)NC(=O)[C@H](C)NC(=O)[C@H](CCCNC(=N)N)NC(=O)[C@H](CCCNC(=N)N)NC(=O)[C@H](CO)NC(=O)[C@H](CC(=O)O)NC(=O)[C@H](CC(C)C)NC(=O)[C@H](Cc1ccc(O)cc1)NC(=O)[C@H](CCCCN)NC(=O)[C@H](CO)NC(=O)[C@H](Cc1ccc(O)cc1)NC(=O)[C@H](CC(=O)O)NC(=O)[C@H](CO)NC(=O)[C@@H](NC(=O)[C@H](Cc1ccccc1)NC(=O)[C@@H](NC(=O)CNC(=O)[C@H](CCC(N)=O)NC(=O)[C@H](CO)NC(=O)[C@@H](N)Cc1cnc[nH]1)[C@@H](C)O)[C@@H](C)O)C(C)C)C(=O)N[C@@H](CC(N)=O)C(=O)N[C@H](C(=O)O)[C@@H](C)O | 5% | -1% | . | . | .
Oc1ccc(Nc2nc(-c3ccc4ccccc4c3)cs2)cc1 | 10% | ? | ? | ? | 5.6µM*
Cc1cccc(C(=O)NCCc2nc3ccccc3n2CCC(C)C)c1 | . | . | . | . | -14%[76.3 µM]
CC(=O)Nc1nonc1-c1nnc(SCC(=O)Nc2cc(C)ccc2C)n1-c1ccccc1 | . | . | -11%[46 µM] | . | -7%[76.3 µM]
COc1cc(-c2nc3cnccn3c2Nc2ccc(C)cc2)ccc1O | -4% | -13% | ? | -1% | 11µM*
C=CCc1c(C)nc(-c2ccccc2)nc1N/N=C(\C)c1ccc(N)cc1 | -1% | 13µM* | 8% | -2% | ?
OCC1CCCN(C(=S)Nc2ccc(Nc3ccccc3)cc2)C1 (centres undefined) | -8% | -6% | 21%[46 µM] | -12% | 25µM*
O=C(Nc1ccc(OCC(=O)N2CCC(Cc3ccccc3)CC2)cc1)c1ccco1 | -5% | 4% | -15% | -12% | -3%
SMILES | aGlu spleen mod | N370S GC mod | Lamin A splicing | GAA inh | GAA glycogen
O[N+]1=CC=CCC1=S.On1ccccc1=S.[Zn] | -3% | 8% | . | . | .
Oc1ccc(-c2nc(-c3ccc(O)c(O)c3)cs2)cc1 | 1% | -18% | ? | -9% | 11µM*
CCOC(=O)NC1(NCC(C)C)Oc2ccccc2O1 | -4% | . | 5% | -3% | ?
O=C1CC(Nc2ccc(N3CCOCC3)cc2)C(=O)N1c1cccc(C(F)(F)F)c1 (centres undefined) | -1% | -5% | -9% | -2% | 25µM*
Cc1coc2cc3oc(=O)c(CC(=O)NCc4ccccc4)c(C)c3cc12 | . | . | . | . | 15%[76.3 µM]
Brc1ccc2nc(-c3cccs3)c(NCC3CCCO3)n2c1 (centres undefined) | 2% | ? | ? | 4% | 6.3µM*
C=CC1=C(C)C2=NC1=CC1=NC(=CC3=NC(=CC4=NC(=C2)C(C)=C4CCC(=O)O)C(CCC(=O)O)=C3C)C(C=C)=C1C.[Zn] | -11% | -17% | . | . | .
Cc1ccc(NC(=O)Nc2sc(=S)n(C)c2C)cc1 | -7% | -14% | -5% | 0% | 25µM*
O=C(NNc1ccc(-c2csnn2)cc1)c1cc(Cl)cc(Cl)c1 | 1% | 16% | . | . | ?
O=C(O)Cc1ccc2ocnc2c1 | -6% | -2% | -1% | 2% | 22µM*
Cc1ccc2oc(C(=O)Nc3ccc(S(=O)(=O)Nc4ncccn4)cc3)cc(=O)c2c1 | . | . | . | . | 3%[76.3 µM]
Cc1ccc(Nc2nc(-c3c(C)nc4ncccn34)cs2)cc1 | -5% | -12% | ? | 4% | ?
Cc1ccc(O)c(NC(=O)c2ccco2)c1 | -1% | 1% | -6% | -2% | ?
O=C(Nc1ccccn1)C(=O)Nc1ccccn1 | 4% | 1% | . | 2% | 7%
Nc1ccc(NC(=O)NC2CCCCC2)cc1 | 0% | 4% | . | 9% | 18µM*
CC1(C)OC(=O)C(=NNc2ccc(O)cc2)C(=O)O1 | -12% | -23% | ? | -3% | 11µM*
COc1ccc(NC2CC(=O)NC2=O)cc1 (centres undefined) | -1% | 8% | 7% | -4% | 11µM*
CCC(=O)Nc1sc2c(c1C#N)CCC2 | 1% | 4% | . | 2% | 8%
CCOC(=O)Nc1sc(NS(=O)(=O)c2ccccc2)nc1C | -1% | 7% | 9% | 1% | ?
Cc1[nH]n(-c2cccc3ccccc23)c(=O)c1/C=N/c1sc2c(c1C#N)CCC2 | 4% | -3% | -1% | -15% | 20µM*
C/C(=C\C(=O)c1ccncc1)Nc1ccccc1O | -3% | -3% | ? | -4% | 25µM*
CCn1c2ccccc2c2cc(CN3CCN(Cc4ccccc4C)CC3)ccc21 | . | . | . | . | -11%[76.3 µM]
O=C(CCCOc1ccccc1)N1CCN(c2ccccc2)CC1 | 0% | 7% | 4% | -3% | 15%
Oc1ccccc1Nc1nc(NCc2ccco2)c2ccccc2n1 | -11% | ? | . | . | 11µM*
